An excerpt weighted towards active compounds, which were near 21% of everything screened.
HCV inh: inhibitors of hepatitis C virus infection; Huh7.5.1 HCVcc-Cre infection, luciferase reporter, 44 h; Potency, µM (titrated, usually from 41.8 µM), for inactives: at the top dose activity change, negative = inhibition, usual class: inhibitors; actives 3.4% (n = 340,000); AID 651820; further: potency means the concentration at half of the fitted maximal effect; on the % scale 0 is the no-effect control and ±100 the full control effect
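HCVcc-Cre virus at an moi near 0.5 was added right after compound to cells cultured 4 h from seeding (1,000 cells/well). Luciferase activity was determined 44 h later, 15 min after substrate addition at RT.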
Pf growth 48h: P. falciparum growth inhibition at 48 hours (one generation) | Potency, µM (titrated, usually from 28.7 µM), for the others: top-dose activity change, negative = inhibition, usual class: inhibitors | P. falciparum luciferase growth in erythrocytes, 48 h | AID 504832 | actives 5.9% (n = 310,000); further: potency means the concentration at half of the fitted maximal effect; on the % scale 0 is the no-effect control and ±100 the full control effect
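Parasite viability was followed by luminescence of a genomically integrated firefly luciferase. Cultures held 0.1% parasitemia at 2% hematocrit (final), incubated under 5% CO2 at 37 C.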
Pf growth 96h: inhibits malaria parasite growth, 96 h | P. falciparum luciferase reporter growth, 96 h | actives 6.9% (n = 320,000) | Potency, µM (series often up to 28.7 µM), inactives show top-dose activity change, negative = inhibition, hits mostly inhibitors; further: potency means the concentration at half of the fitted maximal effect; on the % scale 0 is the no-effect control and ±100 the full control effect
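Cell-based qHTS: luciferase-tagged P. falciparum in erythrocytes (2% hematocrit, 0.05% parasitemia final) incubated with compounds for 96 hours, 37 C, 5% CO2; luciferase detection reagent then added and luminescence measured.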
Shiga inhibitor: inhibitors of Shiga toxin in Vero cells | Vero cells, Shiga toxin protein synthesis inhibition reporter | inhibition, % at 38.7 µM | actives 9.2% (n = 290,000) | AID 2315; in the data active means inhibition mostly above about 28%, no sharp cut-off; inactive means mostly below about 43%; further: 0% is about no effect
Cycloheximide cs: counter-screen hit for Shiga toxin inhibitors, cycloheximide; cell reporter, cycloheximide protein synthesis inhibition counterscreen; max response, %; actives 12% (n = 300,000); AID 2314; in the data active means max response mostly above about 13%, no sharp cut-off; inactive means mostly below about 14%; further: read at 38.3 µM for the half of the compounds with a filed dose; 0% is about no effect
AMA1 RON2 block: disrupts binding of P. falciparum AMA1 to RON2; AlphaScreen AMA1-biotinylated RON2 peptide binding; Potency, µM (doses to about 58.2 µM), without a hit: at the top dose activity change, negative = inhibition, most hits filed as inhibitors; actives 0.2% (n = 360,000);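 further: potency means the concentration at half of the fitted maximal effect; 0% = vehicle wells and -100% = peptide control; nearly all actives have a fitted effect of over 45% in size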
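AMA1 (3D7) with his tag at 25 nM final met compounds first, then biotinylated RON2 peptide at 25 nM; detection used donor plus acceptor beads, 10 µg/mL apiece, read by AlphaScreen after 30 min at room temperature.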
* marks the source's active call; other numbers are inactive results; i = inactive; ? = inconclusive; nt = no result given; + = active, no number; [ ] = remark or other dose. Unless noted, the call rests on the fitted dose curve; in most records, active means well fitted curve in the direction sought with a large enough effect; inconclusive means small, poorly fitted or top-dose-only effect, or another doubt; inactive means no such curve, though single readings can be large; an effect the other way counts as inactive or inconclusive.

SMILES	HCV inh	Pf growth 48h	Pf growth 96h	Shiga inhibitor	Cycloheximide cs	AMA1 RON2 block
Clc1ccccc1-c1nnc(-c2cccs2)o1	-2.1%	i	146.5%	89.2*	40.7*	-2.0%
Nc1nonc1C(=Nc1ccccc1)NO	2.4%	11.6%	?	-2.0	1.4	4.3%
S=c1[nH]nc(-c2cccc(Cl)c2)n1/N=C/c1ccc(-c2ccccc2Br)o1	-29.5%	10.4µM*	?	30.9	-1.9	51.7%
COc1ccc(NC(=O)Nc2cccs2)cc1Cl	-10.9%	47.2%	-17.1%	+	39.3*	-6.6%
CC(N=c1ccccn1C(=O)Nc1ccc(Cl)cc1)c1ccco1 (centres undefined)	4.9%	?	nt	65.1*	48.7*	-0.5%
CCCNC(=O)c1cc(C2CCCCN2C(=O)CCCc2ccccc2)on1 (centres undefined)	nt	nt	nt	nt	nt	2.3%
CC(=O)c1ccc(NC(=O)C(C)OC(=O)C2CCN(c3ccc(C(F)(F)F)cn3)CC2)cc1 (centres undefined)	?	?	-4.1%	nt	nt	16.7%
CCOc1ccc(-n2c(SCc3ccc([N+](=O)[O-])cc3)nnc2-c2ccc(OC)cc2)cc1	?	?	8.28µM*	-1.1	5.4	-12.1%
CC(=O)Nc1ccc(S(=O)(=O)NCCC(=O)N2CCN(C(c3ccccc3)c3ccccc3)CC2)cc1	10.9%	11.7µM*	10.4µM*	nt	nt	-1.4%
COc1ccccc1N(CC(=O)NC1CCCC1)C(=O)CNC(=O)c1cccs1	-14.5%	?	0.6%	-1.6	-5.3	-0.4%
COc1ccc(Cn2c(=O)n(Cc3ccco3)c(=N)c3c4c(sc32)COC(C)(C)C4)cc1	12.6µM*	5.86µM*	13.1µM*	-10.2	-2.8	-16.9%
CNc1cccc(-c2ccc(C(=O)N3CCOCC3)cc2)n1	nt	nt	nt	nt	nt	-0.2%
Cc1cc(/C=N/n2cnnc2)c(C)n1-c1ccc(OCc2ccc(F)cc2)cc1	11.2µM*	-5.7%	?	26.7	19.6*	-25.6%
O=C(CCC(=O)c1ccc(F)cc1)Nc1ccccc1Cl	-4.2%	47.4%	?	35.9*	16.6	-5.1%
Cc1cc(C(=O)c2ccc(Cl)cc2)c(NC(=O)CCl)s1	?	4.9%	-17.6%	-6.4	-3.1	12.9%[2.32 µM]
CCC(C)NC(=O)c1ccccc1NC(=O)Nc1ccccc1 (centres undefined)	-14.2%	40.4%	40.6%	-18.7	0.5	-0.6%
COc1ccc(C2CC(c3ccccc3)=NN2C(=O)COC(=O)C2CC2)cc1 (centres undefined)	7.0%	14.0%	31.3%	13.7	7.8	-1.5%
COC(=O)N/N=C(\C)c1ccccc1OC(F)F	36.5%	10.6%	31.1%	-20.3	-5.1	15.8%
Cc1ccccc1OCc1occc1C(=O)Nc1cccc(-n2cnnn2)c1	?	?	?	-3.6	0.9	8.0%
CCOC(=O)c1sc(NC(=O)c2cncc(Br)c2)nc1C	10.7%	381.6%	-16.9%	56.5*	15.0	nt
Nc1nc(Cl)cc(N2CCCC2)n1	20.8%	0.0%	7.38µM*	-2.7	7.5	14.7%
O=C(Nc1cccc(S(=O)(=O)N2CCCC2)c1)[C@H]1C[C@H](O)[C@@H](CO)O1	nt	nt	nt	nt	nt	17.9%
O=C(CSc1ccccn1)c1ccc2c(c1)OCO2	12.2%	154.5%	7.2%	38.9*	37.2*	4.1%
COc1ccc(-c2csc(N3N=C(C)C(C)C3=O)n2)cc1 (centres undefined)	-13.6%	98.6%	11.7µM*	37.0	15.2*	104.8%
COc1cc(C(C)=O)ccc1OCC(=O)Nc1ccc(S(=O)(=O)N2CCCCC2)cc1	nt	nt	nt	nt	nt	-8.2%
COc1ccc(Nc2nc(N)c3ccccc3n2)c(OC)c1	-24.5%	?	30.3%	45.3*	34.1*	-6.2%
Cc1cc(C)n2nc(SCC(=O)N3CCOCC3)nc2n1	12.4%	30.6%	-5.9%	nt	nt	-8.1%
